Experimental findings from paper PMC12136788 are described below.

First the molecules themselves.
B1: chr20:54218986:54219149:+|CDS|ENSG00000101132|unk|FALSE|unique (ssRNA)
RNA: GGGAGUUCUACAGUCCGACGAUCAAAUUUGCAAGAAGAAAUUGACGCCUUAGAAUCCAGAGUGGAAUCAAUUCAGCGAGUGUUAGCAGAUUUGAAAGUUCAGUUGUAUGCAAAAUUCGGGAGCAACAUAAACCUUGAAGCUGACAACAGAGGAUUGAGCAUCA
B2: chr5:136988535:136988636:-|CDS|ENSG00000152377|msi1|total|mutant (ssRNA)
RNA: GGGAGUUCUACAGUCCGACGAUCGGAAAGCAUCAGGCUUGGUGGCAGCUGAGAUAUGCCUUUUGUUUGGCAGGGUUUGACACCCGCAUCCUGCCCAUCUGCAAGGACUCCCUGGGCUGGAUGUUCAACAAGUUGGACAUGAACCAACAGAGGAUUGAGCAUCA
B3: ENSG00000107863:be:win_3301|CDS|ENSG00000107863|bound_else_gene|NA|bound_elsewhere_windowed (ssRNA)
RNA: GGGAGUUCUACAGUCCGACGAUCAAGGAAGAGUCGGAAAGGAAACUUCUCAGUAAAGAUGAUACCAGUCCCCCAAAAGACAAAGGCACAUGGAGAAAAGGCAUUCCAAGUAUCAUGAGAAAGACAUUUGAGAAAAAGCCAACUCAACAGAGGAUUGAGCAUCA
B4: ENSG00000136451:be:win_2301|3pUTR|ENSG00000136451|bound_else_gene|NA|bound_elsewhere_windowed (ssRNA)
RNA: GGGAGUUCUACAGUCCGACGAUCAAAAAUCUACAAAUUGUGUUUUGCUAAGAAAAGCCUCAACUGACAGAGGAGAAGUCAAGUGUGUGGACAGGCAAGCUCCUAAUAAACAGAGUCCAGUGGGAUUCCUAUUUAGGAGCCAAGCAACAGAGGAUUGAGCAUCA
B5: chr10:123166816:123166917:+|3pUTR|ENSG00000154473|unk|FALSE|unique (ssRNA)
RNA: GGGAGUUCUACAGUCCGACGAUCAAAAACUUAAAGGUAUAUUAGCAGGUUAGCCUUUGUUCUGUGGGAGAUCCAGGCCUUGUUAGAAGGACCAAGGCCAGAAUGCCCAGUUUAGCCUUAGCAUUCAAACCCUUCAUUGUUUUUCAACAGAGGAUUGAGCAUCA
B6: chr12:48653210:48654175:-|three_prime_utr|ENSG00000139620|control|control|control (ssRNA)
RNA: GGGAGUUCUACAGUCCGACGAUCGCACCAUUGUCUCAGAGUGGAUUGGCUACUGCAAAUGGGAAGCCAGAACCCACUUCUAUUAGUUGAUAGUUUGGGGAACCAUUUUACUUUGGUGGAUUUAAAUUUCUCGUUCUUCAAAGACAACAGAGGAUUGAGCAUCA
B7: chr1:965281:965395:+|3pUTR|ENSG00000187961|unk|FALSE|unique (ssRNA)
RNA: GGGAGUUCUACAGUCCGACGAUCCCAUCCGUUCACGUCUCUGCAUCCAUUCCUUCAUGUCUUUAUUUAGUUGUUUAUUUAUUUAGUUAUUUAUCUUAUUUAUUGAGGGGUGAGGAGUGCCACGGCUGCCCGUUUACACCUUUACAACAGAGGAUUGAGCAUCA
B8: chr3:62294290:62294391:+|3pUTR|ENSG00000144724|msi1|total|mutant (ssRNA)
RNA: GGGAGUUCUACAGUCCGACGAUCAACCCGUCCUCUAAAAAUUCCCUAUUACUCCUACCGCAAUCUAAUAAAAACUACCUACACCGUUACUGUUUUCUUUCCUUCUUUGCCAAAUGUUUUAUAAUAAAUCUCUUAAUUACAUACCAACAGAGGAUUGAGCAUCA
B9: chr17:77216858:77216994:+|3pUTR|ENSG00000129657|unk|FALSE|bound_elsewhere (ssRNA)
RNA: GGGAGUUCUACAGUCCGACGAUCUGUUUCUACCUUUAGUACCUUGCCACUCUUUUAAAACGCUGCUGUCAUUUCCCAUUUCUUAGUACUAAUGAUUCUUUGAUUCUCCCUCUAUUAUGUCUUAAUUCACUUUCCUUCCUAAAUCAACAGAGGAUUGAGCAUCA
B10: chr1:162523450:162523604:+|3pUTR|ENSG00000152332|msi1|FALSE|unique (ssRNA)
RNA: GGGAGUUCUACAGUCCGACGAUCAGACUAAGUUGUGCCAGAUGUAAAUCAACCCCUCUUUUAGUUUACUUUAGACUUUGUAUUAGCUCAUCUUUUUUGUAGUAAAUCUAUAGUUUUAAGGUUUCUCAAGAUGUGGCUCUACCUCAACAGAGGAUUGAGCAUCA
B11: chr10:119167843:119167906:-|3pUTR|ENSG00000165672|msi1_unk|FALSE|overlapping (ssRNA)
RNA: GGGAGUUCUACAGUCCGACGAUCUGCAUGAUCCCUCAUCCCUGAAAUUGAGUUUAUGUAGUCAUUUUACUUAUUUUAUUCAUUAGCUAACUUUGUCUAUGUAUAUUUCUAGAUAUUGAUUAGUGUAAUCGAUUAUAAAGGAUACAACAGAGGAUUGAGCAUCA
B12: chr7:107760707:107760808:+|3pUTR|ENSG00000105879|unk|total|mutant (ssRNA)
RNA: GGGAGUUCUACAGUCCGACGAUCAAACAUGAAAUAUGCCGUAUGCAGAUAUCAUUUAUCCGACCGUUUGCCGUGUAUACAUUCCGAACAUACUUCUUUUGACAAAGGGUGAUCUGAUUGCUAAUUUACCAUUUUAUUCUGUCACAACAGAGGAUUGAGCAUCA
B13: chr1:162523450:162523604:+|3pUTR|ENSG00000152332|msi1|total|mutant (ssRNA)
RNA: B10 RNA with U61C, A62C, U71C, A72C, U83C, A84C, U99C, A100C, U110C, A111C
B14: chr1:965281:965395:+|3pUTR|ENSG00000187961|unk|total|mutant (ssRNA)
RNA: B7 RNA with U67C, A68C, U83C, A84C
B15: chr7:107760707:107760808:+|3pUTR|ENSG00000105879|unk|FALSE|unique (ssRNA)
RNA: B12 RNA with C38U, C39A, C59U, C60A, C63U, C64A, C70U, C71A, C83U, C84A
B16: chr1:229660051:229660152:+|3pUTR|ENSG00000135763|msi1|FALSE|bound_elsewhere (ssRNA)
RNA: GGGAGUUCUACAGUCCGACGAUCCUCAUUCAUAGUCUCAGUUACCCAGAUAACCUCGGUUGUCACCUUGGAGUAUCUUGUUGUAGUCCCUUUACUAUGUGUAUGUAUAUAGAUGUGCAUAUAAAUAUAUAUAGUAGCUAAAUUCAACAGAGGAUUGAGCAUCA
B17: chr11:130144177:130144243:+|3pUTR|ENSG00000084234|msi1_unk|total|mutant (ssRNA)
RNA: GGGAGUUCUACAGUCCGACGAUCAUGAGGGUGUCCGCUGCUGCUUUCCUUCGGAAUCCAGUGCUUCCACAGAGAUCCGCCUGCCGCUUAUAUUUGACAUUCUUCACUGUCUGUUGUUUACCUACCGCCGCUUUUUACCGUUCACAACAGAGGAUUGAGCAUCA
B18: chr3:62294290:62294391:+|3pUTR|ENSG00000144724|msi1|FALSE|unique (ssRNA)
RNA: B8 RNA with C27U, C28A, C57U, C58A, C83U, C84A

Substitutions are numbered along the chain they refer to. Whole data set: some 5,800 sequences, median “enrichment r” near 0.54, cut for the highest 2% near 16. What follows is part of a selection rich in the highest values, with near analogues and random picks from the rest.

MSI1 full-length, sequence (Q61474 whole entry): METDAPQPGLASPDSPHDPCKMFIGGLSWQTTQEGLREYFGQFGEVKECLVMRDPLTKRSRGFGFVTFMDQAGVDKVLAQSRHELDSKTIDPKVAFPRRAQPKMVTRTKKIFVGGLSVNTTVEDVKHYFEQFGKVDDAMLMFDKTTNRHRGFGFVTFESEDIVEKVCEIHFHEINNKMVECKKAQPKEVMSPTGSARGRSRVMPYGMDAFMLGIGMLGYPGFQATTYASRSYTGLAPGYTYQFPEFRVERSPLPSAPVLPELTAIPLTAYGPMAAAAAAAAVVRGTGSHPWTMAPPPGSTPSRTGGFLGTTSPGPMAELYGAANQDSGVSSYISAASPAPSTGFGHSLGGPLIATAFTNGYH

This assay concerns the target MSI1 full-length (mouse, UniProt Q61474 1-362). Put plainly: nsRBNS (natural sequence RNA bind-n-seq); RBNS binding buffer (assumed for nsRBNS): 25 mM Tris pH 7.5, 150 mM KCl, 3 mM MgCl2, 0.01% Triton X-100, 500 ug/ml BSA, 20 U/ml SUPERase-In, 4 C; UNK is unkempt and MSI1 is Musashi-1; names of the RNAs are library labels; protein concentration not given here; high values mean tight binding.
B1 showed a binding signal of 0.378 enrichment R.

For B2, the binding signal came out at 0.511 enrichment R. The result for B3 reads 0.359 enrichment R; that for B4, 0.431 enrichment R; that for B5, 5.77 enrichment R. As for B6, the binding signal was 0.61 enrichment R.

The molecule B7 gave a binding signal of 64.6 enrichment R. With B8 the figure was 8.49 enrichment R; with B9, 6.66 enrichment R; with B10, 19.3 enrichment R. With B11 the figure was 1.93 enrichment R. The molecule B12 yielded a binding signal of 0.319 enrichment R. With B13 the figure was 0.276 enrichment R; with B14, 8.96 enrichment R. The result for B15 reads 56.7 enrichment R. The result for B16 reads 3.57 enrichment R; that for B17, 0.557 enrichment R. Regarding B18, the binding signal came out at 32 enrichment R.
